{
  "source": "the supplement of paper PMC11865577",
  "note": "Where a name gives a salt, the structure may show the parent alone.",
  "data": [
    {"tested_on": "SARS-CoV-2 low-rank motif (SARS-low)", "experiment": "normalised indicator fluorescence (fraction of RNA + indicator signal without compound); higher = less displacement of indicator (weaker competition)", "conditions": "compound concentration: 5 uM; 30 min; indicator: TO-PRO-1 0.1 uM; RNA concentration: 0.1 uM", "in_short": "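Displacement screen in 96-well plates: TO-PRO-1 or TO-PRO-3 indicator with RNA in 20 mM phosphate pH 7.0, 20 mM NaCl, 80 mM KCl. Each compound was added as 0.25 μL of 1 mM DMSO stock (about 5 uM final), and fluorescence was read after 30 min on an Infinite 200 PRO (excitation 485 or 620 nm). Values are indicator fluorescence after subtracting the buffer-plus-indicator blank, divided by the no-compound RNA-plus-indicator signal. Each is the mean of two independent experiments.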", "values": [
      {"compound": "O=C(/C=C/C=C/c1ccc2c(c1)OCO2)N1CCCCC1", "note": "[Piperine]", "normalised indicator fluorescence": 1.02},
      {"compound": "COc1ccc(-c2coc3cc(O)ccc3c2=O)cc1O", "note": "[Calycosin]", "normalised indicator fluorescence": 1.4},
      {"compound": "COc1ccc(-c2nc(-c3cc(C(F)(F)F)cc(C(F)(F)F)c3)n(Cc3ccc(C(N)=O)cc3)c2-c2ccc(OC)cc2)cc1", "note": "[Apoptozole]", "normalised indicator fluorescence": 1.12},
      {"compound": "Oc1ccc(OCc2ccccc2)cc1", "note": "[Monobenzone]", "normalised indicator fluorescence": 1.17},
      {"compound": "CC(C)(O)[C@@H]1CC[C@](C)([C@H]2[C@@H](O)C[C@@]3(C)[C@@H]4C[C@H](O)[C@H]5C(C)(C)[C@@H](O[C@@H]6OC[C@@H](O)[C@H](O)[C@H]6O[C@@H]6O[C@H](CO)[C@@H](O)[C@H](O)[C@H]6O)CC[C@@]56C[C@@]46CC[C@]23C)O1", "note": "[Astragaloside III]", "normalised indicator fluorescence": 1.03},
      {"compound": "N=C(NCCCCCCNC(=N)NC(=N)Nc1ccc(Cl)cc1)NC(=N)Nc1ccc(Cl)cc1", "note": "[Chlorhexidine]", "normalised indicator fluorescence": 1.11},
      {"compound": "O=C(NC(Cc1cc(=O)[nH]c2ccccc12)C(=O)O)c1ccc(Cl)cc1", "note": "(stereo unspecified) [Rebamipide]", "normalised indicator fluorescence": 1.3},
      {"compound": "C[C@H]1[C@H](C)CC[C@]2(C(=O)O[C@@H]3O[C@H](CO[C@@H]4O[C@H](CO)[C@@H](O[C@@H]5O[C@H](C)[C@H](O)[C@@H](O)[C@H]5O)[C@H](O)[C@H]4O)[C@@H](O)[C@H](O)[C@H]3O)CC[C@]3(C)C(=CC[C@@H]4[C@@]5(C)C[C@@H](O)[C@H](O)[C@@](C)(CO)[C@@H]5CC[C@]43C)[C@H]12", "note": "[Asiaticoside]", "normalised indicator fluorescence": 1.05},
      {"compound": "C[C@H](CCC(=O)NCCS(=O)(=O)O)[C@H]1CC[C@H]2[C@@H]3[C@@H](O)C[C@@H]4C[C@H](O)CC[C@]4(C)[C@H]3CC[C@]12C", "note": "[Tauroursodeoxycholic Acid]", "normalised indicator fluorescence": 1.21},
      {"compound": "CN(NC(=O)CC(=O)NN(C)C(=S)c1ccccc1)C(=S)c1ccccc1", "note": "[Elesclomol]", "normalised indicator fluorescence": 1.17},
      {"compound": "O=CN1CC/C(=C/c2ccc3c(c2)OCO3)C1=O", "normalised indicator fluorescence": 1.02},
      {"compound": "O=C(O)CCc1ccc(O)cc1O", "note": "[Hydroumbellic acid]", "normalised indicator fluorescence": 1.15},
      {"compound": "Cn1cc(-c2ccc3c(c2)CCN3C(=O)Cc2cccc(C(F)(F)F)c2)c2c(N)ncnc21", "normalised indicator fluorescence": 1.35},
      {"compound": "CC1=CC(=O)c2c(O)cccc2C1=O", "note": "[Plumbagin]", "normalised indicator fluorescence": 1.22},
      {"compound": "CCCC(C(=O)OCCN(CC)CC)(c1ccccc1)c1ccccc1", "note": "[Proadifen hydrochloride]", "normalised indicator fluorescence": 1.28},
      {"compound": "C[C@H]1[C@H](C)CC[C@]2(C(=O)O)CC[C@]3(C)C(=CC[C@@H]4[C@@]5(C)C[C@@H](O)[C@H](O)[C@@](C)(CO)[C@@H]5CC[C@]43C)[C@H]12", "note": "[Asiatic acid]", "normalised indicator fluorescence": 1.08},
      {"compound": "O=C1C[C@@H](c2ccc(O)cc2)Oc2cc(O)cc(O)c21", "note": "[Naringenin]", "normalised indicator fluorescence": 1.03},
      {"compound": "CC1=NN(c2ccccc2)C(=O)C1", "note": "[Edaravone]", "normalised indicator fluorescence": 1.13},
      {"compound": "CCc1oc2ccccc2c1C(=O)c1cc(Br)c(O)c(Br)c1", "note": "[Benzbromarone]", "normalised indicator fluorescence": 1.02},
      {"compound": "Oc1ccc(OC2CCCCO2)cc1", "note": "(stereo unspecified) [Deoxyarbutin]", "normalised indicator fluorescence": 1.17},
      {"compound": "COc1ccc(C(=C2C(=O)Nc3ccccc32)c2ccc(OC)cc2)cc1", "normalised indicator fluorescence": 1.38},
      {"compound": "O=C1O[C@H]([C@@H](O)CO)C(O)=C1O", "note": "[L(+)-Ascorbic acid]", "normalised indicator fluorescence": 1.18},
      {"compound": "CNC(=O)c1ccc(C)c(-n2c(C)cc(OCc3ccc(F)cc3F)c(Br)c2=O)c1", "normalised indicator fluorescence": 1.01},
      {"compound": "O=C(O)/C=C/c1ccc(Cn2ccnc2)cc1", "note": "[Ozagrel hydrochloride]", "normalised indicator fluorescence": 1.1},
      {"compound": "N#Cc1c(NC(=O)c2cccc3ccccc23)sc2c1CCCC2", "normalised indicator fluorescence": 1.03},
      {"compound": "O=C(Nc1ccc2[nH]nc(-c3ccncc3)c2c1)[C@@H]1CCN(CC(=O)N2CCN(c3ccc(-c4ncccn4)cc3)CC2)C1", "normalised indicator fluorescence": 1.11},
      {"compound": "O=C1c2c(O)cc(O)cc2OC(c2ccc(O)c(O)c2)C1O", "note": "(stereo unspecified) [Taxifolin]", "normalised indicator fluorescence": 1.25},
      {"compound": "C[C@H]1Oc2cc(cnc2N)-c2c(nn(C)c2C#N)CN(C)C(=O)c2ccc(F)cc21", "note": "[Lorlatinib]", "normalised indicator fluorescence": 1.13},
      {"compound": "CC(C)c1cc(-c2n[nH]c(=O)n2-c2ccc3c(ccn3C)c2)c(O)cc1O", "note": "[Ganetespib]", "normalised indicator fluorescence": 1.26},
      {"compound": "Cc1cc(C(C)(C)C)c(O)c(C(C)(C)C)c1", "normalised indicator fluorescence": 1.26},
      {"compound": "CC(=O)O[C@H]1C[C@@]2(C)[C@@H](C[C@@H](O)[C@H]3[C@@]4(C)CC[C@@H](O)[C@@H](C)[C@@H]4CC[C@@]32C)/C1=C(\\CCC=C(C)C)C(=O)O", "note": "[Fusidine]", "normalised indicator fluorescence": 1.26},
      {"compound": "Oc1ccc(-c2nc(-c3ccc(F)cc3)c(-c3ccncc3)[nH]2)cc1", "normalised indicator fluorescence": 1.2},
      {"compound": "Cc1cc(NC(=O)c2cccc(NC(=O)/C=C/CN(C)C)c2)ccc1Nc1nccc(-c2cccnc2)n1", "normalised indicator fluorescence": 0.999},
      {"compound": "O=C(O)/C=C/c1ccc(Cn2ccnc2)cc1", "note": "[Ozagrel]", "normalised indicator fluorescence": 1.09},
      {"compound": "COc1ccc2c(c[n+](C)c3c4cc5c(cc4ccc23)OCO5)c1OC", "note": "[Chelerythrine chloride]", "normalised indicator fluorescence": 1.46},
      {"compound": "O=c1c(O)c(-c2cc(O)c(O)c(O)c2)oc2cc(O)cc(O)c12", "note": "[Myricetin]", "normalised indicator fluorescence": 0.808}
    ]}
  ]
}
